Source: PubChem BioAssay (NCI)
The panel holds about 83,000 compounds, 20% with a hit somewhere; the sample as a whole holds those more often.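 Growth was measured after 48 h exposure to one concentration of compound in 96-well plates. Values under 10 count as active.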 Unmarked numbers belong to inactive results. Activity calls are given as the source filed them.

The compounds below were run on HL-60(TB) leukemia (assay: NCI-60 one-dose screen, 48 h (100 = growth as untreated, 0 = no growth, -100 = all killed)). Details: 10 µM unless noted.
CCCCC(CCc1ccc([N+](=O)[O-])cc1)(C(C)=O)C(=O)OCC (stereo not given) gave a growth of 93%.
Work on COc1cc(NCc2ccccc2O)c2ncccc2c1 yielded a growth of 51%.
C=C(C)[C@@H]1CC[C@]2(COC(C)=O)CC[C@]3(C)[C@H](CC[C@@H]4[C@@]5(C)CCCN(C(C)=O)C(C)(C)[C@@H]5CC[C@]43C)[C@@H]12 was tested, and the growth was -29.2% (active).
With Cc1cnc(C(=O)NNc2nc3sc4c(c3c(=O)[nH]2)C(C)CCC4)cn1 (stereo not given) the growth was -30.7% (active).
For CC(=O)Nc1ccc(Cl)cc1Cl, the growth was 109%.
O=C(O)c1ccc(-n2cc(/C=N/Nc3ccc(Cl)cc3)c(-c3ccc(F)c(F)c3)n2)cc1 showed a growth of 27.1%.
In the case of O=C1Nc2ccccc2/C1=C\c1ccccc1O, the growth is reported as 75.2%.
For CCOC(C)=N, the growth was 78.7%.
C=CC(=O)N1CC2(CCC(n3nc(-c4ccc(Oc5ccccc5)cc4)c4c(N)ncnc43)CC2)C1 was tested, and the growth was -38.5% (active).
COc1ccc(-n2c(C(O)c3ccccc3)nn(CN3CCOCC3)c2=S)cc1 (stereo not given) was tested, and the growth was 126%.
For Oc1ccc(/C=N/Nc2nc3ccccc3s2)c(O)c1, the growth was 0.859% (active).
In the case of CCOC(=O)C1=C(CC(O)c2ccc(OC)cc2OC)NC(=O)NC1c1ccccc1 (stereo not given), the growth is reported as -33.9% (active).
COc1ccc(/C=C/c2nc(Nc3ccc(S(=O)(=O)Nc4nc(C)cc(C)n4)cc3)c3ccccc3n2)cc1 was tested, and the growth was 73.6%.
In the case of C[C@]12CC[C@@H]3c4ccc(OCC(=O)O)cc4CC[C@H]3[C@@H]1CCC2=O, the growth is reported as 84.7%.
NS(=O)(=O)c1ccc(CN2C(=O)c3cccc4cccc(c34)C2=O)cc1 gave a growth of 98.6%.
Work on COC1=CC(=O)C(OC)=C(O)C1=O yielded a growth of 107%.
Compound COc1ccc(-c2nc3sc(-c4ccccc4)cn3n2)cc1 has a growth of 67.4%.
For COc1cc(/C=C/c2cc(/C=C/c3ccc(O)c(OC)c3)n(-c3c(C)cccc3C)c(=O)n2)ccc1O, the growth was 6.05% (active).
With CS(=O)(=O)c1ccc(C(=O)N/N=C/c2ccc3c(c2)OCO3)cc1 the growth was 57%.
CCC(C)CC(C)C(=O)c1c(O)ccn(O)c1=O (stereo not given) was tested, and the growth was -0.418% (active).
In the case of Fc1ccc(C(c2ccc(F)cc2)C(Cl)Cl)cc1, the growth is reported as 85.7%.
In the case of O=C(CSc1nc(-c2ccccc2)cn1-c1ccc(Cl)cc1)c1ccc([N+](=O)[O-])cc1, the growth is reported as 95.8%.
In the case of CC(C)OP(=O)(OC(C)C)c1ncc(-c2ccc(C(F)(F)F)cc2)c(NC2CCCCCC2)n1, the growth is reported as -43.9% [33.3 µM] (active).
In the case of CCCCCCCC/C=C\CCCCCCCCOc1ccc(CC(=O)NCC[N+](C)(C)C)cc1, the growth is reported as -35.7% (active).
With C[C@H]1[C@H](C)CC[C@]2(CO)CC[C@]3(C)C(=CC[C@@H]4[C@@]5(C)Cc6c([nH]c7ccccc67)C(C)(C)[C@@H]5CC[C@]43C)[C@H]12 the growth was 81.7%.
c1ccc2sc(SCCCn3ccnc3)nc2c1 was tested, and the growth was 110%.
In the case of COCCOC(=O)COc1ccc(OC)cc1, the growth is reported as 90.7%.
With O=C1c2cc3c(cc2-c2c1c1ccc(F)cc1c(=O)n2C[C@H](O)[C@H](O)[C@H](O)CO)OCO3 the growth was -14.8% (active).
CC1=C([Se]CC(OC(=O)[C@@H](CO)NC(=O)OC(C)(C)C)C(=O)NCCCCCC(=O)OCc2ccccc2)C(=O)c2ccccc2C1=O (stereo not given in full) was tested, and the growth was -32.9% (active).
Compound Cc1ccc2cccc(OC(=O)Nc3cccc(C(F)(F)F)c3)c2n1 has a growth of 67%.
N#CC1=CC2CN(Cc3ccccc3)C1C1C(=O)N(c3ccccc3)C(=O)C21 (stereo not given) gave a growth of 76%.
Work on C=C(C)[C@@H]1CC[C@]2(C#N)CC[C@]3(C)[C@H](CC[C@@H]4[C@@]5(C)CCCNC(C)(C)[C@@H]5CC[C@]43C)[C@@H]12 yielded a growth of 83.9%.
With CCN(CC)c1ccc(/C=C(\C#N)c2cc3ccccc3[nH]2)cc1 the growth was 45.6%.
In the case of Cc1cc(O)c2c(c1)C1OC(=O)CCCCCN1C1=C2C(=O)c2cccc(OC3CC(O)C(O)C(C)O3)c2C1=O (stereo not given), the growth is reported as 79.2%.
For N#Cc1nc(-c2ccccc2)oc1S(=O)(=O)NCC(c1ccc(Cl)cc1)N1CCCCC1 (stereo not given), the growth was 8.18% (active).
In the case of CN(C)c1ccc(/C=c2\s/c(=C\C(=O)C(C)(C)C)[nH]c2=O)cc1, the growth is reported as 119%.
With CCNCCNc1cc(C2CCCC2)c(C#N)c2nc3ccccc3n12 the growth was -59.3% (active).
Compound COc1cc(-c2nc(Nc3nc4ccccc4s3)[nH]c(=O)c2C#N)cc(OC)c1O has a growth of 98%.
Compound COc1cc2cc(Oc3ccc(NC(=O)Nc4ccc(F)c(C(F)(F)F)c4)cc3)c(C)nc2cc1OCCN1CCOCC1 has a growth of 19.3%.
For COc1ccc2c(c1OC)O/C(=C\c1ncc([N+](=O)[O-])n1C)C2=O, the growth was -7.92% (active).
